An excerpt weighted towards active compounds, which were near 0.022% of everything screened.
GALK inh: qHTS Assay for Inhibitors of Human Galactokinase (GALK): NCGC Sytravon Library Screen | 44,000 tested, under 10 active | Potency, µM (top dose mostly 57.5 µM), inactives show at the top dose activity, negative = inhibition, usual class: inhibitors | P51570 | recombinant GALK, Kinase-Glo ATP luminescence, 1 h | AID 1347072, 2019;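 note: plate controls were full GALK reaction for no effect and reaction lacking GALK for full effect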
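Compounds were pinned into ATP buffer, then GALK-galactose mix was added (final 5 nM enzyme, 35 uM ATP, 100 uM galactose, pH 8.0). After 1 h at room temperature, Kinase-Glo Plus was added and luminescence read.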
B2AR arrestin ag: qHTS assay of beta-arrestin-biased ligands of beta2-adrenergic receptor: NCGC Sytravon Library Screen; Beta-2 adrenergic receptor (Homo sapiens), P07550; HTLA Tango cells, beta-arrestin recruitment, luciferase luminescence, 18 h; Potency, µM (series often up to 46.1 µM), most hits filed as activators; 44,000 tested, under 10 active; AID 1347077, 2019;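 note: potency is the fitted concentration of half-maximal effect; 0% = DMSO and full agonism = EC100 isoproterenol or metaproterenol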
Target sequence (P07550 whole entry, looked up): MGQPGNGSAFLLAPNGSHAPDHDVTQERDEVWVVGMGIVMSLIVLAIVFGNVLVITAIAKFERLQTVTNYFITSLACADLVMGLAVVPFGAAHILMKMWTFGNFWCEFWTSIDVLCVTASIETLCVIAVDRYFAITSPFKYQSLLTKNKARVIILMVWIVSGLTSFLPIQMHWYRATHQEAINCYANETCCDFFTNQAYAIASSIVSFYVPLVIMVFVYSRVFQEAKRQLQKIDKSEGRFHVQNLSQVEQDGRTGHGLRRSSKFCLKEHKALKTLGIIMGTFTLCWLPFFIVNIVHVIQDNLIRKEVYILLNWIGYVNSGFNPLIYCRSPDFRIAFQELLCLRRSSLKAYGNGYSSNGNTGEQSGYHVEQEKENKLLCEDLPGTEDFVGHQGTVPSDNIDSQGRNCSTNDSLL
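First, Tango cells carrying beta2-AR and beta-arrestin fusions received compound up to 46 microM. After 18 hr at 37 degrees C, luciferase substrate was added for 15 minutes, then luminescence gave %Activity for curve fitting.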
PTAP-TSG101 blk: qHTS Validation Assay for Inhibitors of HIV-1 Budding by Blocking the Interaction of PTAP/TSG101: Sytravon Library Screen; Tumor susceptibility gene 101 protein (Homo sapiens), Q99816; Fluorescence polarization, FITC-PTAP peptide/Tsg101, 20 min; Potency, µM (highest dose often 115 µM), actives largely listed as inhibitors; 44,000 tested, under 10 active; AID 1347069, 2019; note: potency is the fitted concentration of half-maximal effect; 0% is about no effect
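Fluorescence polarization: Tsg101 binding domain (10 uM final) in 10 mM HEPES pH 7.5, 0.15 M NaCl, 0.01% Tween 20, 3 mM EDTA, 0.1 mM TCEP; compounds pinned; FITC-PTAP peptide 50 nM final; 20 min, r.t.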
* hit, by the source's call. Calls come from the whole dose curve; as a rule, active = well fitted curve in the direction sought with a large enough effect; inconclusive = small, poorly fitted or top-dose-only effect, or another doubt; inactive = no such curve, though single readings can be large; an effect the other way counts as inactive or inconclusive.

For Cc1ccc(CNC(=O)c2cnc(N(C)C)nc2)cc1 the results were GALK inh -1.8%, B2AR arrestin ag inactive and PTAP-TSG101 blk inactive.
Screening COc1cccc(N2CCN(C(=O)c3cnn(-c4ccc(C)cc4C)c3C3CCN(C(=O)OC(C)(C)C)CC3)CC2)c1 returned GALK inh -2.7%, B2AR arrestin ag inactive and PTAP-TSG101 blk inactive.
`Cc1cccc(NC(=O)c2ccc(CN3CC(=O)N4CCCCC4C3=O)cc2)c1C` (configuration not stated) gave GALK inh 1.7%, B2AR arrestin ag inactive and PTAP-TSG101 blk inactive.
For CCC1CN(C(=O)N2CCC(C(=O)N3CCN(c4cc(C)ccc4C)CC3)CC2)c2ccccc2O1 (configuration not stated) the results were GALK inh -11.0%, B2AR arrestin ag inactive and PTAP-TSG101 blk inactive.
Cc1cc2c(cc1S(=O)(=O)CCC(=O)N1CCCCC1C)OCC(=O)N2 (configuration not stated) was read as GALK inh 1.7%, B2AR arrestin ag inactive and PTAP-TSG101 blk inactive.
CC(NC(=O)c1ccc2c(c1)N(Cc1ccc(Cl)cc1)C(=O)c1ccccc1S2=O)c1ccccc1 (configuration not stated) was read as GALK inh -1.8%, B2AR arrestin ag inactive and PTAP-TSG101 blk inactive.
`CCOc1ccc2ncc3c(-c4ccccc4)nn(CC(=O)Nc4cccc(F)c4)c3c2c1` gave GALK inh 1.5%, B2AR arrestin ag inactive and PTAP-TSG101 blk inactive.
Screening CCn1cc(C(=O)Nc2ccc(C(C)C)cc2)c2cc(OC)c(OC)cc2c1=O returned GALK inh 6.6%, B2AR arrestin ag inactive and PTAP-TSG101 blk inactive.
For CCC(=O)NNc1ncnc2c1cnn2-c1ccc(C)c(Cl)c1 the results were GALK inh -1.2%, B2AR arrestin ag inactive and PTAP-TSG101 blk inactive.
`Cc1cn2c(=O)c(S(=O)(=O)NCCc3ccccc3)c(C)nc2s1` gave GALK inh 5.0%, B2AR arrestin ag inactive and PTAP-TSG101 blk inactive.
For O=C(Cn1c(=O)n(Cc2ccco2)c(=O)c2ccccc21)Nc1ccc(Cl)cc1Cl the results were GALK inh 0.0%, B2AR arrestin ag inactive and PTAP-TSG101 blk inactive.
For CCC(C(=O)Nc1ccc(C(C)C)cc1)n1nc(C)n2c(cc3cc(C)ccc32)c1=O (configuration not stated) the results were GALK inh -11.0%, B2AR arrestin ag inactive and PTAP-TSG101 blk inactive.
Screening CCCOc1ccc(Oc2nc(NC)nc(N3CCOCC3)n2)nn1 returned GALK inh -0.6%, B2AR arrestin ag inactive and PTAP-TSG101 blk inactive.
For COc1cccc(CNC(=O)CSC2=Nc3ccccc3N=C(c3ccc(F)cc3)C2)c1 the results were GALK inh 0.7%, B2AR arrestin ag inactive and PTAP-TSG101 blk inactive.
CCCNC(=O)C1CCC(Cn2c(=O)c3sccc3n(CC(=O)N3CCCC(C)C3)c2=O)CC1 (configuration not stated) was read as GALK inh -2.1%, B2AR arrestin ag inactive and PTAP-TSG101 blk inactive.
`COC(=O)c1sccc1S(=O)(=O)N(CC(=O)NCc1ccc(F)cc1)c1ccc(Cl)cc1` gave GALK inh 4.0%, B2AR arrestin ag inactive and PTAP-TSG101 blk inactive.
`Cc1cc(C)cc(Nc2ncnc3c2nc2n3CCCC2)c1` gave GALK inh 3.6%, B2AR arrestin ag inactive and PTAP-TSG101 blk inactive.
Screening COc1ccccc1-n1c(=O)n(C)c2c(C(N)=O)nc(-c3cccc(OC)c3OC)nc21 returned GALK inh -2.3%, B2AR arrestin ag inactive and PTAP-TSG101 blk inactive.
`Cc1cn2c(=O)cc(COC(=O)c3ccc(NC(=O)c4ccc(F)cc4)cc3)nc2s1` gave GALK inh 2.3%, B2AR arrestin ag inactive and PTAP-TSG101 blk inactive.
For CC(C)S(=O)(=O)c1oc(-c2cccs2)nc1S(=O)(=O)c1ccc(F)cc1 the results were GALK inh -12.0%, B2AR arrestin ag inactive and PTAP-TSG101 blk inactive.
Cc1ccccc1Cn1c(=O)n(CC2CCC(C(=O)N3CCC(C)CC3)CC2)c(=O)c2sccc21 (configuration not stated) was read as GALK inh -2.0%, B2AR arrestin ag inactive and PTAP-TSG101 blk inactive.
Screening COc1ccc(C)cc1NS(=O)(=O)c1cnc(N)nc1 returned GALK inh -6.4%, B2AR arrestin ag inactive and PTAP-TSG101 blk inactive.
CCOc1ccc(NC(=O)CSc2cc(C)c3ccccc3n2)cc1 was read as GALK inh 0.3%, B2AR arrestin ag inactive and PTAP-TSG101 blk inactive.
Screening Cc1cc(Cl)ccc1NC(=O)CS(=O)(=O)c1cccc2nsnc12 returned GALK inh -1.6%, B2AR arrestin ag inactive and PTAP-TSG101 blk inactive.
For Cc1ccc(NS(=O)(=O)c2ccc(-c3cc(C)no3)cc2)c(C)c1 the results were GALK inh 1.8%, B2AR arrestin ag inactive and PTAP-TSG101 blk inactive.
Screening CCCC(=O)c1ccc(OC(=O)c2c(-c3ccccc3Cl)noc2C)cc1 returned GALK inh -0.8%, B2AR arrestin ag inactive and PTAP-TSG101 blk inactive.
Screening O=C1COc2ccc(-c3cc(-c4ccc(F)cc4)c4c(n3)-c3ccccc3OC4)cc2N1 returned GALK inh -0.3%, B2AR arrestin ag inactive and PTAP-TSG101 blk inactive.
N#Cc1c(-n2ncnc2-c2cccc(Cl)c2)sc2c1CCCCC2 was read as GALK inh -0.9%, B2AR arrestin ag inactive and PTAP-TSG101 blk inactive.
For Cc1ccc(-n2c(=O)c3c(c4cc(C)ccc4n3C)n(CC(=O)Nc3cc(C)cc(C)c3)c2=O)cc1 the results were GALK inh -1.6%, B2AR arrestin ag inconclusive and PTAP-TSG101 blk inactive.
O=C(NCCc1csc(-c2ccc(F)cc2)n1)c1cccs1 was read as GALK inh 2.3%, B2AR arrestin ag inactive and PTAP-TSG101 blk inactive.
CCCN(CCC)CCNC(=O)Cn1cc2c(n1)-c1c(oc(C(=O)N3CCCC3)c1C)CC2 was read as GALK inh 0.7%, B2AR arrestin ag 22.4µM* and PTAP-TSG101 blk inactive.
Clc1cccc(N2CCN(c3ncnc4c3nc3n4CCCCC3)CC2)c1 was read as GALK inh 3.5%, B2AR arrestin ag inactive and PTAP-TSG101 blk inactive.
Screening COc1cccc2c1Oc1ncccc1N(c1ccc(C(=O)NCc3cccc(C)c3)s1)C2 returned GALK inh -3.3%, B2AR arrestin ag inactive and PTAP-TSG101 blk inactive.
Screening CCC1CN(C(=O)Nc2cccc3c2CCCC3)c2cc(Cl)ccc2O1 (configuration not stated) returned GALK inh 1.4%, B2AR arrestin ag inactive and PTAP-TSG101 blk inactive.
`Cc1cc(Nc2cccc(C(F)(F)F)c2)nc2ccc(NC(=O)c3cccnc3)cc12` gave GALK inh 1.6%, B2AR arrestin ag inactive and PTAP-TSG101 blk inactive.

Screens deposited in PubChem by National Center for Advancing Translational Sciences (NCATS).
